# Reference: PubChem BioAssay (NCI)
# This is part of a sample that, as a whole, favours compounds with a hit. Of some 83,000 tested, about 20% had one in any assay.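 Activity criterion: percent growth below 10, measured after cells in 96-well plates were exposed to a single compound concentration for 48 hours.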 Values without a mark were called inactive.
# System: SNB-19 CNS
# Test: NCI-60 one-dose screen, 48 h (100 = growth as untreated, 0 = no growth, -100 = all killed)
# Settings: 10 µM unless noted
row,SMILES,growth
1,CC1(C)OC2COC3(C(=O)O)OC(C)(C)OC3C2O1 (centres undefined),92.1%
2,Cc1ccc(Cn2c(-c3cccs3)nc3ccccc32)cc1,95.1%
3,COc1cc2c(cc1OC)C1(C)N(CC2)C(=O)OC1(C)C (centres undefined),105%
4,Cc1cc(-c2ccccc2)c(C)n1Cc1ccc(Cl)cc1,61%
5,CCN(Cc1ccccc1)c1ccc(SC#N)cc1,90.7%
6,O=C1Nc2ccc(Br)cc2C1=N/C=c1\[nH]c(=O)/c(=C/c2ccc(Cl)cc2)s1,94%
7,COc1ccc(-c2nc(-c3ccccc3)c(-c3ccccc3)n2C2CC2)cc1OC1CCCCC1,83.7%
8,CC(=O)Nc1ccc(S(=O)(=O)N2C(=O)CCC2C(=O)Nc2ccccc2)cc1 (centres undefined),45%
9,COc1cc(CNC(=O)CCSc2nc3ccccc3c(=O)n2Cc2cc(OC)c(OC)c(OC)c2)cc(OC)c1OC,56%
10,O=C(CN1CCN(c2cc3c(cc2F)c(=O)c(C(=O)O)cn3C2CC2)CC1)Nc1ccc(C(=O)/C=C/c2ccccc2)cc1,40.3%
11,CC(C)N(Cc1ccc(CN(C(=O)CCl)C(C)C)cc1)C(=O)CCl,63.2%
12,COc1ccc(/C=C/c2cc(N3CCOCC3)c3cc(F)c(F)cc3n2)cc1OC,48.8%
13,COc1cccc(-n2cc(-c3nc(Cl)c4ccccc4n3)nn2)c1,94%
14,CCNC(=O)C1CCCN1C(=O)C(CCCN=C(N)N)NC(=O)C(CC(C)C)NC(=O)C(CC(C)C)NC(=O)C(Cc1ccc(O)cc1)NC(=O)C(CO)NC(=O)C(Cc1c[nH]c2ccccc12)NC(=O)C(Cc1cnc[nH]1)NC(=O)C1CCC(=O)N1 (centres undefined),102%
